# Cycloheximide cs: counter-screen for Shiga toxin inhibitors: cycloheximide protein synthesis inhibition | max response, % | cell reporter, cycloheximide protein synthesis inhibition counterscreen | actives 12% (n = 300,000) | AID 2314; in the data active = max response mostly above about 13%, no sharp cut-off; inactive = mostly below about 14%; also: read at 38.3 µM for the half of the compounds with a filed dose; 0% is about no effect
# Shiga toxin inh: Shiga toxin inhibition. Vero cells, Shiga toxin protein synthesis inhibition reporter. inhibition, % at 38.7 µM. actives 9.2% (n = 290,000). AID 2315; in the data active = inhibition mostly above about 28%, no sharp cut-off; inactive = mostly below about 43%; also: 0% is about no effect
# FMDV inh: foot and mouth disease virus antiviral activity | FMDV antiviral cell-based qHTS | Potency, µM (highest dose often 57.9 µM), without a hit: at the top dose activity change, negative = inhibition, usual class: inhibitors | actives 1.2% (n = 410,000) | AID 1159524; calls by dose curve; tested in HEK293T cells; also: read-out not given here; potency is read from the fitted curve at half-maximal effect; % is scaled to controls: 0 for no effect and ±100 for the full control effect; nearly all actives have a fitted effect of over 45% in size
# Sm TGR block: blocks Schistosoma mansoni thioredoxin glutathione reductase; Q962Y6; purified TGR, DTNB reduction, TNB absorbance 405 nm; Potency, µM (series often up to 114 µM), inactives show at the top dose activity change, negative = inhibition, hits mostly inhibitors; actives 3% (n = 360,000); AID 485364; active = well fitted inhibition curve with a large enough effect; inconclusive = small, poorly fitted or top-dose-only effect; inactive = no such curve, though single readings can be large or run the other way; also: potency is read from the fitted curve at half-maximal effect; % is scaled to controls: 0 for no effect and ±100 for the full control effect; nearly all actives have a fitted effect of over 60% in size
#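 Kinetic colorimetric format: TGR-catalysed, NADPH-driven DTNB reduction monitored via TNB absorbance. Enzyme dispensed at 20 nM; compound exposure 15 min at room temperature before reaction start.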
# Active calls of the source: *; u = inconclusive; x = no result shown; [ ] = dose if it differs, or a comment. The list is not random: actives were taken first. Their share in the collection is about 12%.
SMILES,Cycloheximide cs,Shiga toxin inh,FMDV inh,Sm TGR block
COC(=O)C1=C(C)NC(=O)NC1c1ccc(-c2ccc(F)cc2)o1 (stereo not given),-2,13,-9%,14µM*
COc1ccc(N2C(=O)/C(=C/C=C/c3ccccc3[N+](=O)[O-])C(=O)NC2=S)cc1,3,27,22µM*,45µM*
O=C1Nc2ccccc2C1=Nc1cccc([N+](=O)[O-])c1,6,27*,-2%,19%
CC(C)(C)CC(=O)NC(=S)NCc1ccccc1,-4,-2,1%,-25%
Cc1nc2cc(NC(=O)[C@@H]3C[C@@H](Sc4ccccn4)CN3Cc3ccccc3F)ccc2s1,x,x,10%,x
CCC(Sc1ccc(C(=O)O)cc1)C(=O)O (stereo not given),-2,-7,19%,3%
O=C(NCc1ccco1)/C(=C\c1ccco1)NC(=O)c1ccccc1Cl,-3,-3,-4%,-34%
Cc1c(/N=C(\[O-])Nc2ccc(Br)cc2)sn[n+]1C,47*,95*,-40%,1%
CSc1ccc(CNC(=O)c2cc3c(=O)n(Cc4ccco4)ccc3nc2C)cc1,x,x,-19%,45µM*
O=C(NC1=NCCS1)c1cc(-c2cccc(Br)c2)nc2ccccc12,20*,22,-4%,4%
O=C(CCS(=O)(=O)c1ccccc1)Nc1nc2cc3c(cc2s1)OCCO3,45*,90*,34%,10µM*
CC(C)(C)c1ccc(OCc2ccc(C(=O)NN)o2)cc1,71*,116*,29%,9%
Cc1ccc(-n2ncc(C(=O)NCCCN3CCN(C)CC3)c2C2CCN(C(=O)OC(C)(C)C)CC2)cc1,x,x,-4%,-2%
O=C(NCCCn1ccnc1)c1cc(-c2ccc(Br)cc2)on1,29*,59,0%,-7%
Cc1cnc(C(=O)OCC(=O)Nc2sc3c(c2C#N)CCC3)cn1,x,x,-7%,-1%
COc1cccc(NC(=O)Nc2cc(C)on2)c1,23*,x,58%,-11%
O=C(NC(=S)Nc1c(Cl)ccc2nsnc12)c1ccccc1F,15,15,-2%,-30%
O=C(NCCCn1ccnc1)c1cc(-c2ccc3c(c2)OCO3)on1,12*,22*,37%,-1%
Cc1ccc(C(=O)Nc2cccc3cccnc23)cc1C,29*,x,58%,-6%
CCOC(=O)CS(=O)(=O)c1ccc2ccccc2c1,-3,-7,28%,-15%
CCc1ccc(NC(=O)c2cc(CN3CCOCC3)on2)cc1,x,x,-3%,1%
O=C(CCc1ccccc1)Nc1cc2c(cc1Cl)OCCO2,47*,80*,7%,3%
Cc1nc(C(C)NC(=O)CCc2nnc(CCCc3ccccc3)o2)c(C)s1 (stereo not given),32*,75*,47%,4%[57.1 µM]
NC(=NCc1ccco1)NC(=O)c1ccc(Cl)cc1,25*,76*,0%,-6%
CCOC(=O)c1ccc(NC(=O)CN2C(=O)c3cccnc3Oc3ccc(Cl)cc32)cc1,x,x,5%,-6%
SMILES,Cycloheximide cs,Shiga toxin inh,FMDV inh,Sm TGR block
CCOc1ccccc1C1N=C(c2ccc(OC)cc2)CC(c2ccccc2O)N1 (stereo not given),46*,114*,5%,-11%
CCOC(=O)N1CCN(C(=O)CN(C)S(=O)(=O)c2ccc(F)cc2)CC1,5,7,10%,-12%
Cn1ncc([N+](=O)[O-])c1C(=O)Nc1ccc(-c2nc3ccccc3[nH]2)cc1,42*,48*,x,-10%
COc1cc(=O)n2c(c1C(=O)NCc1ccc3c(c1)OCO3)CCN(C(=O)c1ccccc1F)CC2,x,x,-7%,x
Cc1ccc(CNC(=O)C2CCN(S(=O)(=O)c3c(C)noc3/C=C/c3cccs3)CC2)cc1,x,x,-22%,18%
O=C(C1CCN(S(=O)(=O)Cc2ccccc2)CC1)N1CCN(c2ccc(F)cc2)CC1,x,x,-21%,-7%
Cc1ccc(-n2nc3ccc(NC(=O)/C=C/c4ccco4)cc3n2)cc1,22*,74*,30%,-24%
CCOc1ccc(C(=O)c2cn(CC(=O)Nc3ccc4c(c3)OCCO4)c3ccc(F)cc3c2=O)cc1,x,x,-11%,-3%
COc1ccnc(CSC(N)=Nc2cccc(C(F)(F)F)c2)c1,25*,42,u,0%
COc1ccc(C(=S)Nc2ccc(C)cc2)cc1,51*,79*,39%,7%
Cc1ccc(Cl)cc1-n1ncc2c(N3CCCCCC3)ncnc21,x,x,20µM*,-4%
O=C(Nc1ccccc1Cl)ON=C1c2ccccc2-c2ccccc21,23*,45*,35%,8%
Cc1c(C(=O)Nc2ccc(F)cc2F)oc2c1-c1nn(Cc3c(F)cccc3Cl)cc1CC2,x,x,-20%,-1%
CCCC(=O)Nc1ccc(-c2cn3cccnc3n2)cc1,31*,39*,38%,-16%
Cc1ccccc1C(=O)NC1CCCCCCC1,34*,39*,48%,-16%
CC(=O)N1c2nc(C(C)C)nn2C2(CCCCC2)[C@@H]2CCCC[C@@H]21,x,x,-29%,5%
COc1cc(OC)cc(C(=O)N[C@H](C(=O)OCC(=O)c2ccc3c(c2)NC(=O)CO3)C(C)C)c1,-2,-7,-7%,0%
CCn1cc2nc(SCC(=O)Nc3ccc(C)cc3C)n(Cc3ccc(C)cc3)c(=O)c2n1,x,x,-10%,-2%
COc1ccc2c(Cl)c(C(=O)NCCCn3ccnc3)sc2c1,20*,39,14%,9%
Cc1ccc(NC(=O)Cn2nc(-c3ccncc3)ccc2=O)cc1Cl,x,x,-9%,u
Cc1ccccc1NC(=O)C1c2cccc[n+]2CC(=O)N1c1c(C)cccc1C (stereo not given),-4,33,19%,45µM*
COc1ccsc1NC(=O)OCc1ccc(Cl)cc1,37*,44*,30%,0%
CCSC1(SCC)N=C(N)C2(C#N)C(c3ccc(OC)c(OC)c3OC)C12C#N (stereo not given),-4,-10,25µM*,14µM*
COc1cc2c(cc1NC(=O)c1cccnc1)oc1ccccc12,29*,57,40%,0%
Cc1ccc2ccc(C(Nc3ccccc3)c3ccc(C(C)C)cc3)c(O)c2n1 (stereo not given),x,x,16%,x
SMILES,Cycloheximide cs,Shiga toxin inh,FMDV inh,Sm TGR block
CCNC(=S)N1CCc2ccccc2C1,9,-4,5%,4%
Cn1ccnc1SCC(=O)Nc1ccc2c(c1)COC2=O,14,52*,29%,-5%
Cc1ccc(N/N=C/c2c(O)n(-c3ccccc3)c(=O)[nH]c2=O)cc1,22*,42,53%,18µM*
CCc1cccc(C)c1NC(=O)Cn1cc2c(n1)CCCC2,x,x,-29%,6%
CCOc1ccc(CN2CCc3nc(N4CCN(c5ncccn5)CC4)ncc3C2)cc1OC,x,x,u,0%
CCOc1ccc(NC(=O)Cn2c(C)cc3ccccc3c2=O)cc1,x,x,-13%,13%
Cc1ccc(C2=NNC(=Nc3ccc(F)cc3)SC2)cc1,26*,84*,41%,0%
CN(C)Cc1cc(C(C)(C)C)c(O)c(C(C)(C)C)c1,8,-1,-11%,22µM*
CCN(CC)S(=O)(=O)c1ccc2c(c1)c(=O)c(C(=O)N1CCN(c3ccc(OC)cc3)CC1)cn2C,x,x,4%,-2%
O=C(NC(=S)Nc1ccc([N+](=O)[O-])cc1O)C1CCCCC1,16,10,-2%,1%
O=C(NCC(c1cccs1)N1CCOCC1)c1cccc([N+](=O)[O-])c1 (stereo not given),0,-21,-8%,4%

# Bioassay records deposited in PubChem BioAssay by National Center for Advancing Translational Sciences (NCATS).
